HPGD block – blocks human HPGD enzyme activity; P15428; purified HPGD, NADH fluorescence kinetic, PGE2 substrate; Potency, µM, for inactives: top-dose activity change, negative = inhibition, usual class: inhibitors; 4.3% of 150,000 active; AID 894; further: potency means the concentration at half of the fitted maximal effect
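NADH formation kinetics: reaction with 30 uM PGE2 and 1 mM NAD+ (final), 20 nM enzyme, Tris-HCl pH 8 with Tween 20, after 15 min compound preincubation at room temperature. Fluorescence change, last versus first of five reads.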
PNC inhibitor – perinucleolar compartment assembly inhibition. 3.1% of 140,000 active. activity change (PNC), negative = inhibition, % at 10 µM. PC3M PTB-GFP, PNC prevalence imaging, 16 h; hits give low values;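 active means readout at or below -70, meaning at least 70% loss of cells showing the perinucleolar compartment, a nuclear body marking cancer cells; inconclusive means readout between -30 and a set limit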;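 further: plate controls were DMSO wells for no effect and camptothecin positive control wells for full effect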
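Read-out is percentage of cells bearing a perinucleolar compartment, from automated 20x imaging of fixed, Hoechst-stained PC3M PTB-GFP cells. Cells were seeded 4 h, then exposed 16 h to compound (23 nl of library stock) in duplicate plates.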
JMJD2E inh – JMJD2E (human) inhibition; 1.6% of 230,000 active; AID 2147; Potency, µM (highest dose often 57.1 µM), for inactives: at the highest dose activity change, negative = inhibition, actives largely listed as inhibitors; JMJD2E catalytic domain, FDH-coupled NADH fluorescence (FDH is formaldehyde dehydrogenase); B2RXH2;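 further: potency means the concentration at half of the fitted maximal effect; 0% = wells with enzyme and -100% = buffer wells without enzyme; nearly all actives have a fitted effect of over 50% in size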
ALDH1A1 block – inhibitors of human aldehyde dehydrogenase 1A1; P00352; Purified ALDH1A1, NADH fluorescence, propionaldehyde substrate; Potency, µM (top dose mostly 75.3 µM), for inactives: at the top dose activity, negative = inhibition, hits mostly inhibitors; 7.3% of 220,000 active; AID 1030;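 further: potency means the concentration at half of the fitted maximal effect; plate controls were no enzyme wells and a reference inhibitor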
Target sequence (P00352 whole entry, looked up): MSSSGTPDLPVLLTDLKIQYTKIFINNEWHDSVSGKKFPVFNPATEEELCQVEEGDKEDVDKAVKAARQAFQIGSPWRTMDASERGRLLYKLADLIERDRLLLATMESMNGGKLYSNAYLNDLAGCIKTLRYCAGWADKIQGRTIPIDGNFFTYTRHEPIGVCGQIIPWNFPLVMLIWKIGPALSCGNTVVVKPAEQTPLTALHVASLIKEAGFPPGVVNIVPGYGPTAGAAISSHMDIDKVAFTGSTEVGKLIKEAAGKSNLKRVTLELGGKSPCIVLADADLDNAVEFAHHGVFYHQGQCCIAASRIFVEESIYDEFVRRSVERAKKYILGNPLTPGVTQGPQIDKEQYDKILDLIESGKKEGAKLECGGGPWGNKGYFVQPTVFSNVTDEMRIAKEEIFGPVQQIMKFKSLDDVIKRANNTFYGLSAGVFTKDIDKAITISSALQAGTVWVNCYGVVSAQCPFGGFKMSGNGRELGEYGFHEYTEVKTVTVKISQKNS
Starred values were filed as active, the others as inactive; ? = inconclusive; · = no result given; [ ] = dose if it differs, or a comment. An excerpt weighted towards active compounds, which were near 11% of everything screened. Unless noted, the call rests on the fitted dose curve; in most records, active means well fitted inhibition curve with a large enough effect (not every such curve was filed as active); inconclusive means small, poorly fitted or top-dose-only effect, or another doubt; inactive means no such curve, though single readings can be large or run the other way. Unless noted, on the % scale 0 is the no-effect control and ±100 the full control effect.

SMILES	HPGD block	PNC inhibitor	JMJD2E inh	ALDH1A1 block
O=C(COC(=O)c1cccc(S(=O)(=O)N2CCOCC2)c1)Nc1nc(-c2ccccc2Cl)cs1	-19.4%	6.3	3.7%	1.2%
O=C(NCc1ccccc1)c1ccc2c(c1)C(=O)N(Cc1ccncc1)C2=O	-8.9%	-4.6	8.6%	?
O=C(c1sccc1-n1cccc1)N1CCCC1	-10.6%	-83.4*	5.1%	?
CC(=O)N1CCOCCOCCN(C(C)=O)CCOCC1	·	·	0.4%	-11.5%
C=CCn1c(SCC(=O)c2ccccc2)nnc1-c1cc2ccccc2o1	14.1µM*	?	-5.4%	?
Cc1nn(-c2ccccc2)c(N)c1Sc1ccccc1[N+](=O)[O-]	-10.7%	-4.7	-1.3%	?
Cc1ccccc1-c1cc(C(=O)Nc2nc3c(s2)CCCC3)c2ccccc2n1	?	-100.0*	?	?
Cc1cc(C(=O)N/N=C/c2ccc(N(C)C)cc2)c2ccccc2n1	·	·	1.5%	35.5µM*
COc1ccc(C(=O)/C=C/c2ccc(OC3CSC3)cc2)cc1OC	14.1µM*	25.8	-2.5%	?
C=CCN1C(=O)S/C(=C/c2ccsc2)C1=O	-24.1%	-9.6	0.8%	12.6µM*
CCSc1nnc(Cn2c(=O)sc3ccccc32)n1C	-10.5%	15.6	-0.3%	2.4%
COC(=O)C1=C(C(=O)OC)[C@@H]2N(C)c3ccc(OC)cc3[C@@]23C[C@@H](C(=O)OC)N(S(=O)(=O)c2c(C)noc2C)C3=N1	-5.5%	·	7.5%[11.4 µM]	7.3%[13.5 µM]
COc1cccc(C(=O)/C=C/c2ccc(OCC#N)c(OC)c2)c1	-23.2%	19.9	-2.4%	8.91µM*
Cc1cc(C)nc(N/N=C/C2=C(N3CCOCC3)C(=C\c3ccc(Cl)cc3)/CC2)n1	-12.3%	27.6	?	15.8µM*
COc1ccc(CNc2ncncc2-c2ccccc2Cl)c(OC)c1	-13.0%	·	-26.1%	?
Cn1cccc1C(C#N)c1cccc(F)c1C#N (stereo unspecified)	·	·	-7.7%	25.1µM*
COc1nc2ccccc2nc1OC	·	·	7.0%	8.1%
COc1ccccc1C1=NNC(=Nc2cccc(S(=O)(=O)N(C)C)c2)SC1	·	·	?	35.5µM*
Cc1cc(C)nc(-n2nc(C)cc2NC(=O)CN2CCCC2)n1	·	·	-4.8%	?
S=C(Nc1cccc(Cl)c1Cl)N1CCC2(CC1)OCCO2	·	·	1.8%	4.1%
CC(C)c1ccc(NC(=O)CSc2n[nH]c(=O)n2-c2ccc3c(c2)OCCO3)cc1	·	·	1.8%	11.2µM*
CCCC(C)c1nnc(NC(=O)C(=O)OCC)s1 (stereo unspecified)	·	·	0.8%	7.94µM*
Cc1ccc(-c2csc(N3N=C(c4ccccc4)/C(=C\c4ccc(N(C)C)cc4)C3=O)n2)cc1	-3.6%	10.6	-5.1%	3.55µM*
O=C(CCS(=O)(=O)c1cccs1)Nc1ccc(C(=O)NC2CCN(Cc3ccccc3)CC2)cc1	·	·	1.5%	3.2%
C#CCSc1n[nH]c(-c2ccco2)n1	?	·	-3.9%	16.4%[13.5 µM]
SMILES	HPGD block	PNC inhibitor	JMJD2E inh	ALDH1A1 block
CCCCCCCCCCCCC/C=C/[C@@H](O)[C@H](CO)N(C)C	-2.0%	·	4.1%	-0.4%
NC(=NC1C2CC3CC(C2)CC1C3)Nc1ccc(I)cc1 (stereo unspecified)	-11.2%	·	-0.1%	-6.2%
Cc1ccc(S(=O)(=O)NC(=S)NC2CCCCC2)cc1	·	·	-6.0%	35.5µM*
Cn1c(N2CCCCC2)nc2c1c(=O)[nH]c(=O)n2C	-8.3%	-105.7*	-1.5%	?
CCc1cc(SC#N)cc(C)c1NC(=O)CCl	15.8µM*	28.8	-2.5%	-4.0%
O=c1[nH]nc(SCc2ccccc2Cl)n1-c1ccc2c(c1)OCCO2	·	·	2.8%	·
COC(=O)N/N=C\c1c(C)nn(-c2ccccc2)c1Cl	-20.5%	-19.9	17.5%	3.8%
Cc1cc(Cl)ccc1OCc1n[nH]c(=S)n1C1CCCCC1	5.01µM*	-9.6	-6.2%	?

Screens from PubChem BioAssay.
